MITF act: activators of MITF-driven TRPM1 promoter reporter, primary screen, cell-based, SK-MEL-5, luciferase, single point; SK-MEL-5 TRPM1-promoter luciferase, 24 h; % of positive control, neutral wells = 0; activation, % at 12.5 µM; actives 0.75% (n = 300,000);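 active = mean activation of at least 80% with every replicate also reaching 80%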
MITF TRPM1 inh: inhibitors of MITF-dependent TRPM1 promoter reporter, primary screen, cell-based, SK-MEL-5, single point, luciferase; SK-MEL-5 TRPM1 promoter luciferase, 24 h; inhibition, % at 12.5 µM; actives 0.83% (n = 330,000);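 active = mean inhibition across replicates of 60% or more, whatever share of single replicates reaches that level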
LMP1 NFkB inh: EBV LMP1-driven NF-kappaB luciferase reporter inhibitors, primary screen, cell-based, luminescence, single point; LMP1-induced NF-kappaB luciferase reporter cells; inhibition, % at 12.5 µM; actives 0.69% (n = 350,000); in the data active = inhibition above about 41%
TWEAK Fn14 block: inhibitors of TWEAK-Fn14 signaling, primary screen, luciferase reporter cells, uHTS. TWEAK-stimulated Fn14 reporter cells, luciferase luminescence, 8 h. actives 2% (n = 360,000). inhibition, % at 10 µM; in the data active = inhibition above about 50%
TROY NFkB inh: inhibitors of TROY-driven NF-kB signaling, primary screen, Q293 LMP1-TROYcd cells, NF-kB luciferase, uHTS; inhibition, % at 10 µM; actives 0.98% (n = 360,000); Q293 LMP1-TROYcd NF-kB luciferase reporter, 4 h; AID 1347056, 2019;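 active = compounds whose plate-normalised and pattern-corrected inhibition of the luciferase reporter signal at the single screening dose is 50% or more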
LGR2 antag: inhibitors of bursicon-induced LGR2 CRE-luciferase signal, primary screen, cell-based, HEK293, CRE-luciferase reporter, bursicon stimulation; Drosophila bursicon receptor LGR2 (rickets); bursicon-stimulated, 4 h; inhibition, % at 9.99 µM; actives 0.35% (n = 380,000); AID 720647, 2013;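 active = drop in luminescence signal, shown as inhibition above about 50% in the replicate tests, limit read from the data, passing the limit was not always enough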;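 also: agonist challenge used bursicon conditioned medium at about half maximal strength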
Large screens that a line does not name were inactive. Rows were chosen to be rich in hits. Some 3% of all compounds tested hit in one or more screens of this group.

Cc1c(Cc2ccccc2)sc(/N=C/c2ccc3ccccc3c2)c1C(N)=O	TWEAK Fn14 block 59.8 (no result: LGR2 antag)
CCOc1ccccc1NC(=S)N1CCCc2ccccc21	TWEAK Fn14 block 53, TROY NFkB inh 54
CCCN1CCC(=O)N([C@H](CSc2ccc(C)cc2)CC(C)C)CC1	MITF act 98, TROY NFkB inh 61
O=C(c1ccccc1)c1ccc(-c2ccc(O)cc2)cc1	none
CC(C)c1ccc(-c2csc3ncnc(N4CCN(C)CC4)c23)cc1	LMP1 NFkB inh 49.1, TWEAK Fn14 block 51.0
CC12CCC(O)CC1=CCC1C2CCC2(C)C1CCC21CCC(=O)O1 (stereo unspecified)	none
CCS(=O)CCSc1nc2ccccc2s1 (stereo unspecified)	TWEAK Fn14 block 79.7, TROY NFkB inh 59.6 (no result: LGR2 antag)
CC(Cc1ccco1)NC(=O)c1ccc(C(F)(F)F)cc1 (stereo unspecified)	MITF act 128
CCCNC(=O)N1CC2(CN(Cc3ccccn3)C2)c2c(n(C)c3cc(OC)ccc23)[C@@H]1CO	none (no result: MITF act, MITF TRPM1 inh, LMP1 NFkB inh, TWEAK Fn14 block, TROY NFkB inh)
CC(C)(C)CNC(=O)C1(C)CCN1C(=O)Cc1ccc(-c2ccccc2)cc1 (stereo unspecified)	TWEAK Fn14 block 67 (no result: MITF act, MITF TRPM1 inh, LMP1 NFkB inh)
CCCNC(=O)N1C[C@@H](C)[C@@H](OC)CN(C)C(=O)c2ccc(NC(=O)CCC)cc2OC[C@@H]1C	none (no result: MITF act, MITF TRPM1 inh, LMP1 NFkB inh, TWEAK Fn14 block, TROY NFkB inh)
Cc1noc(C)c1NC(=O)Nc1ccc2c(c1)C(=O)N([C@H](C)CO)C[C@@H](C)[C@@H](CN(C)C(=O)Nc1ccc(F)cc1)O2	none (no result: MITF act, MITF TRPM1 inh, LMP1 NFkB inh, TWEAK Fn14 block, TROY NFkB inh)
O=[N+]([O-])c1ccc(/C=N/Nc2nc3ccccc3o2)cc1	MITF act inconclusive
CS(=O)(=O)N1[C@@H]2c3ccc(-c4ccccc4)c(=O)n3C[C@@H]2[C@@H](CO)[C@@H]1C(=O)NC1CCC1	none (no result: MITF act, MITF TRPM1 inh, LMP1 NFkB inh, TWEAK Fn14 block, TROY NFkB inh)
O=C(NC1CCC1)[C@@H]1[C@@H](CO)[C@@H]2Cn3c(ccc(-c4ccncc4)c3=O)[C@@H]2N1CCc1ccccc1	none (no result: MITF act, MITF TRPM1 inh, LMP1 NFkB inh, TWEAK Fn14 block, TROY NFkB inh)
CN1CCCN(c2ncnc3scc(-c4ccc(F)cc4)c23)CC1	none
Cc1sc2ncnc(Sc3nnnn3-c3ccc(Cl)cc3)c2c1C	MITF TRPM1 inh 73, TWEAK Fn14 block 102, TROY NFkB inh 65 (no result: LGR2 antag)
Cc1ccc(Cn2ncc3c(N4CCN(Cc5ccc(Cl)cc5)CC4)ncnc32)cc1	TWEAK Fn14 block 56 (no result: MITF act, LGR2 antag)
CC1(C(=O)NCc2ccccc2Br)CCN1C(=O)Cc1ccc(-c2ccccc2)cc1 (stereo unspecified)	none (no result: MITF act, MITF TRPM1 inh, LMP1 NFkB inh)
O=C(NC(c1ccccc1)c1c(O)ccc2ccccc12)c1ccccc1Cl (stereo unspecified)	none
COc1cc2c(cc1OC)C(c1cc(Br)ccc1F)N(C(=O)CCl)CC2 (stereo unspecified)	MITF TRPM1 inh 98
CCc1ccc(S(=O)(=O)Nc2ccc(O)c3ccccc23)cc1	TWEAK Fn14 block 94.1
Cc1ccnc(N/C=C/C(=O)c2ccc(Br)cc2)c1	none
COc1ccc2nc(NC(=O)C3CC(=O)N(c4ccc5c(c4)OCCO5)C3)sc2c1 (stereo unspecified)	none
COc1ccc(NC(=O)Nc2ccc3c(c2)CC(=O)N([C@@H](C)CO)C[C@@H](C)[C@H](CN(C)Cc2ccc(C(=O)O)cc2)O3)cc1	none (no result: MITF act, MITF TRPM1 inh, LMP1 NFkB inh, TWEAK Fn14 block, TROY NFkB inh)
O=C(Nc1ccc(N2CCN(c3ncccc3C(F)(F)F)CC2)nc1)c1cccs1	TWEAK Fn14 block 96, TROY NFkB inh 82, LGR2 antag 92
Cc1ccc2c(c1)Oc1ccc(NC(=O)CCl)cc1C(=O)N2	MITF TRPM1 inh 90.5
CCOc1ccc2nc(NC(=O)CSc3ccc(Cl)cc3)sc2c1	none (no result: LGR2 antag)
CCOc1cc(/C=N/O)ccc1OCc1ccc(F)cc1	none
O=C(Nc1ccccc1)N1C[C@@H]2[C@H](c3ccccc31)[C@H](CO)N2C(=O)c1ccccc1F	none (no result: MITF act, MITF TRPM1 inh, LMP1 NFkB inh, TWEAK Fn14 block, TROY NFkB inh)
COc1ccc(Br)c(Cn2c(C)c(C(=O)NCc3ccccc3C(F)(F)F)sc2=O)c1	TROY NFkB inh 69 (no result: MITF act, MITF TRPM1 inh, LMP1 NFkB inh)
O=C(NC1CCCC1)c1noc2c1CCCCC2	LMP1 NFkB inh 42 (no result: MITF act, LGR2 antag)
O=C(Nc1ccccc1)c1ccccc1NS(=O)(=O)c1ccc(Cl)s1	TROY NFkB inh 63 (no result: LGR2 antag)

Compound activity from PubChem BioAssay.
